Compounds with a hit are over-represented: about 7.5% of the library has one in this group of screens.
TSHR antag = blocks TSH signaling through the human TSH receptor. P16473. TSHR-expressing cells, TSH-stimulated cAMP HTRF, 2 h; stronger effect = lower value. activity change, negative = inhibition, % at 11.5 µM. hit rate 0.2% among 330,000. AID 504810;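 active = activity change below a set negative limit, meaning inhibition stronger than a set level, cut at about -70% in these data; inconclusive = activity change between two set negative limits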
Target sequence (P16473 whole entry, looked up): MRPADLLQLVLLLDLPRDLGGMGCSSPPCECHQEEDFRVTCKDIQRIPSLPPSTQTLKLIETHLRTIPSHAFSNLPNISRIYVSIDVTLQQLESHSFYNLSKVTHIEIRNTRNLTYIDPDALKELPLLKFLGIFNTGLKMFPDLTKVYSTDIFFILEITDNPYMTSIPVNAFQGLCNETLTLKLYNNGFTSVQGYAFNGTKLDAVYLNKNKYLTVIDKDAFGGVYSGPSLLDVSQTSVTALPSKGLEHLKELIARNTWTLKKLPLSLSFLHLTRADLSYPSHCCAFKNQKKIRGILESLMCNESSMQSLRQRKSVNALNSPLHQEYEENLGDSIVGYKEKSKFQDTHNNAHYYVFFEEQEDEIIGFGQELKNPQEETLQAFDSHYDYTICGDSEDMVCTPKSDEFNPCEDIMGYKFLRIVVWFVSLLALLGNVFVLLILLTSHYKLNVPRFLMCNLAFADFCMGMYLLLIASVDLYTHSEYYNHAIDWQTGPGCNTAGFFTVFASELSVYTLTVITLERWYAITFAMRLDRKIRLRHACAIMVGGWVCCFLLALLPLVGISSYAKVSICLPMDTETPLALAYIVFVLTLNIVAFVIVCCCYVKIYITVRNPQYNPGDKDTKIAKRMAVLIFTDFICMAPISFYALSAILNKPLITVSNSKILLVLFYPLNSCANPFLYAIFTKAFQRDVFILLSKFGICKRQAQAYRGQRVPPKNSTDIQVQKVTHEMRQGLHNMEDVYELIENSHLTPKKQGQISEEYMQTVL
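TSHR-expressing cells were treated with compounds, then stimulated with TSH at EC80 (4nM final) for 2 hours at 37 deg C. Cellular cAMP was measured by HTRF competition between lysate cAMP and cAMP-d2 for a cryptate-labelled anti-cAMP antibody.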
ELG1 repair inh = ELG1-dependent DNA repair inhibition; HEK293T ELG1-luciferase reporter, luminescence, 16 h; DNA damage induced by 5-fluorouridine; hit rate 2.3% among 330,000; Potency, µM (highest dose often 46.1 µM), usual class: inhibitors; AID 504467; note: nearly all actives have a fitted effect of over 55% in size
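5-Fluorouridine DNA damage + compound/DMSO, 2,000 cells/well, 16 h, 37 °C/5% CO2. ONE-Glo, 30 min RT, luminescence. Readout = decrease in reporter signal.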
Gal4-VP16 FLuc = counter-screen for ROR gamma inhibitors: Gal4-VP16 reporter; Drosophila S2 Gal4-VP16 UAS-luciferase, luminescence, 20 h; Potency, µM (doses to about 53.6 µM), actives largely listed as inhibitors; hit rate 3.5% among 310,000;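 note: Gal4-VP16 expression switched on by copper sulfate through the metallothionein promoter; nearly all actives have a fitted effect of over 50% in size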
RORgamma inh = inhibitors of mouse ROR gamma transcriptional activity. Drosophila S2 Gal4-RORgamma UAS-luciferase reporter, 20 h. Potency, µM (highest dose often 53.6 µM), most hits filed as inhibitors. hit rate 5.4% among 310,000. AID 2551; note: nearly all actives have a fitted effect of over 60% in size
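Drosophila Schneider cells stably carrying a metallothionein-driven Gal4 DBD–ROR gamma fusion and a UAS-Photinus luciferase reporter were exposed to compound for 1 hr, then induced with copper sulfate (700 uM final) for 20 hr at ambient temperature before luminescence reading.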
B2AR arrestin = recruits beta-arrestin to the human beta2-adrenergic receptor. AID 492947. Potency, µM (top dose mostly 46.1 µM), usual class: activators. hit rate 0.02% among 330,000. beta-arrestin recruitment to beta2AR, cell-based reporter; note: nearly all actives have a fitted effect of over 65% in size
A number is an active result; – = inactive; ? = inconclusive; · = not tested or not shown; [ ] = remark or other dose. Unless noted, calls come from the whole dose curve; as a rule, active = well fitted curve in the direction sought with a large enough effect; inconclusive = small, poorly fitted or top-dose-only effect, or another doubt; inactive = no such curve, though single readings can be large; an effect the other way counts as inactive or inconclusive.

SMILES	TSHR antag	ELG1 repair inh	Gal4-VP16 FLuc	RORgamma inh	B2AR arrestin
CCn1c(SCC(=O)NCc2ccco2)nnc1-c1cccs1	–	–	?	11µM	–
CC[C@@H]1/C=C(\C)C[C@H](C)C[C@H](OC)[C@H]2O[C@@](O)(C(=O)C(=O)N3CCCC[C@H]3C(=O)O[C@H](/C(C)=C/[C@@H]3CC[C@@H](O)[C@H](OC)C3)[C@H](C)[C@@H](O)CC1=O)[C@H](C)C[C@@H]2OC	·	·	?	–	·
Cc1c(/C=N/NC(=O)C2(O)c3ccccc3-c3ccccc32)cnn1C	–	–	–	–	–
O=C(NC(=S)Nc1ccc(S(=O)(=O)N2CCCC2)cc1)C1CCC1	–	–	–	11µM	–
COc1ccccc1-n1c(-c2ccccc2)c[nH]c1=S	–	–	?	2.82µM	–
CCOC(=O)N1CCC(=NNC(=O)c2cc3ccccc3cc2O)CC1	–	–	?	12.6µM	–
COc1ccc(NC(=O)c2ccccc2SC)c(OC)c1	–	–	–	–	–
COc1ccccc1Nc1nc(NCC(C)C)nc(N)c1[N+](=O)[O-]	–	8.2µM	–	–	–
Cc1ccc(-n2nc3c(=O)n(CC(=O)NCCC4=CCCCC4)nc(C)c3c2C)cc1	–	–	–	–	–
Clc1ccc(SCc2csc(N3CCOCC3)n2)cc1	–	?	–	–	–
COc1ccc(Cc2nnc(N/N=C/c3ccc(O)cc3O)[nH]c2=O)cc1OC	–	–	–	–	–
COc1ccc(NC(=O)c2sc3nc(N4CCCC4)c4c(c3c2N)CC(C)(C)OC4)cc1	–	5.8µM	–	–	–
O=C1c2cccc3c([N+](=O)[O-])ccc(c23)C(=O)N1Cc1cccnc1	–	?	?	4.47µM	–
C/C(=C\C[Si](C)(C)C)CCC=O	·	·	–	–	·
Cc1ccc(NC(=O)c2ccccc2NS(=O)(=O)c2ccc(F)cc2)cc1S(=O)(=O)N1CCCCC1	–	?	10µM	?	–
COC(=O)c1cc2ccc(OC)cc2c2cc(OC)c(OC)cc12	–	13µM	·	·	–
O=C(CCl)N1N=C(c2ccco2)CC1c1cccs1 (stereo unspecified)	–	?	16µM	10µM	–
COC(=O)C1=C(C)OC(N)=C(C#N)C1c1cccnc1 (stereo unspecified)	–	–	–	–	–
Cc1cc(-c2c(C)[nH]n(-c3ccccc3)c2=O)n[nH]1	–	?	1µM	0.398µM	–
CCOc1cc(NC(=S)Nc2cccc(OC)c2)c(OCC)cc1NC(=O)C1CC1	–	?	?	7.08µM	–
CCc1nc(SCCO)c2oc3ccccc3c2n1	–	–	–	–	–
CCCc1cc(NCC2CCCO2)n2c(nc3ccccc32)c1C#N (stereo unspecified)	–	23µM	–	–	–
COC(CNC(=O)c1ccc(N2CCc3ccccc32)c([N+](=O)[O-])c1)OC	–	?	17.8µM	?	–
COc1ccc(/C=C/c2c(-c3ccc(OC)cc3)oc3ccc(-c4ccc(OC)cc4)cc23)cc1	–	–	–	–	–
CCCOC(=O)c1ccc(Oc2cn[nH]c2-c2ccc(OC)cc2O)cc1	–	?	22.4µM	10µM	–
SMILES	TSHR antag	ELG1 repair inh	Gal4-VP16 FLuc	RORgamma inh	B2AR arrestin
CC(=O)c1c(C)[nH]c(C(=O)OCc2ccccc2)c1C	–	?	–	–	–
Cc1ccc(S(=O)(=O)NCCC(=O)NC(C)CCc2ccccc2)cc1 (stereo unspecified)	–	–	·	·	–
Oc1cccc(/C=C/c2ccc3cccc(O)c3n2)c1	–	?	5µM	–	–
CC(Oc1ccccc1)C(=O)Nc1ccc(C(N)=O)cc1 (stereo unspecified)	–	?	–	–	–
Nc1nonc1N/N=C/c1c(O)ccc2ccccc12	–	–	–	11µM	–
c1ccc(N2CCN(c3ncnc4sc5c(c34)CCC5)CC2)cc1	–	16.4µM	–	–	–
CCOC(=O)c1ccc(NC(=S)N2CCCC(C)C2)cc1 (stereo unspecified)	–	–	?	13µM	–
Nc1nc(CSc2nc3ccccc3s2)nc(N2CCCCC2)n1	–	–	13µM	6.3µM	–
O=c1[nH]c2cc3c(cc2cc1CN(Cc1nnnn1C1CCCC1)C1CCCC1)OCCO3	–	13µM	–	–	–
COc1cccc(NC(=S)NNC(=O)CCn2cc([N+](=O)[O-])cn2)c1	–	–	–	?	–
COc1cc(/C=N/N2CCN(Cc3ccc(C)cc3)CC2)cc(OC)c1O	–	–	–	?	–
COc1ccc(C(=O)NC(=S)N2CCN(C)CC2)cc1Br	–	–	2.82µM	0.447µM	–
C[C@@H]1NC(=O)C/C=C\[C@@H](C)[C@@H]2C=C[C@H](O)[C@@H](COC(=O)[C@H](C)NC(=O)C/C=C\[C@@H](C)[C@@H]3C=C[C@H](O)[C@@H](COC1=O)O3)O2	·	·	–[10 µM]	–[10 µM]	·
COc1cc(/C=N/NC(=O)c2cc(-c3ccccc3)nc3ccccc23)ccc1O	–	?	–	–	–
C=C(C)CNC(=S)N=Nc1c(O)[nH]c2ccc([N+](=O)[O-])cc12	–	?	13µM	2.5µM	–
CCC1(C)Cc2c(sc(NC(=S)NC(=O)c3ccccc3)c2C#N)CO1 (stereo unspecified)	–	?	?	?	–
CCOC(=O)[C@@H]1[C@H]2COc3cc(OC)ccc3[C@@H]2N2C(=O)N(c3cccc(Cl)c3)C(=O)[C@@]12C	–	–	–	11µM	–
COc1ccc(S(=O)(=O)N2CCOCC2)cc1NC(=O)CSc1nnc2c(n1)[nH]c1ccccc12	–	23.1µM	–	?	–
OCc1cn(-c2ccccc2)nc1-c1cc2ccccc2o1	–	?	11.2µM	?	–
O=C(O)CCSCCCN1C(=O)c2cccc3cccc(c23)C1=O	–	–	–	–	–
CO[C@@H]1COC(=O)[C@@H](C)NC(=O)C/C=C\[C@@H](C)[C@H](NS(=O)(=O)c2ccc(C)cc2)COC(=O)[C@H](C)NC(=O)C/C=C\[C@H]1C	·	·	–[10 µM]	–[10 µM]	·
CSCCC(NC(=O)C1CCC(C)CC1)C(=O)Nc1ccc(NC(C)=O)cc1 (stereo unspecified)	–	–	–	–	–
COC(=O)c1cc(C(=O)OCC(=O)N2CCCCC2)cc([N+](=O)[O-])c1	–	–	·	·	–
N#Cc1c(-c2cccnc2)c2c([nH]c1=S)CCCC2	–	–	–	11µM	–
CCCCOc1ccc(CSCCN)cc1Cl	–	?	2µM	1.26µM	–
SMILES	TSHR antag	ELG1 repair inh	Gal4-VP16 FLuc	RORgamma inh	B2AR arrestin
O=C(N/N=C/c1ccc(O)c(O)c1)c1cccc(S(=O)(=O)N2CCCCC2)c1	–	–	–	–	–
CNCCCCc1cnc(C)c2[nH]c3ccccc3c12	·	·	–	–	·
Brc1ccccc1-c1nc(-c2ccccc2)no1	–	?	·	–[0.365 µM]	–
Cc1cc(NC(=O)COC(=O)C2CCN(S(=O)(=O)c3ccccc3)CC2)c([N+](=O)[O-])cc1C	–	–	–	–	–
CCc1nc(N2CCN(C(=O)c3ccco3)CC2)c2c3c(sc2n1)CCCC3	–	?	–	–	–
N#Cc1ccc(COc2cccc3cccnc23)cc1	–	–	–	10µM	–

Assay outcomes: PubChem BioAssay, National Center for Advancing Translational Sciences (NCATS)
